Screening data as filed in PubChem.
RECQ1 helicase: inhibitors of human RECQ1 DNA helicase | P46063 | RECQ1 DNA unwinding, red fluorescence kinetic read | Potency, µM (titrated, usually from 57.3 µM), for inactives: at the top dose activity, negative = inhibition, usual class: inhibitors | actives 0.54% (n = 240,000);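 further: plate controls were vehicle for no effect and no enzyme for full effect; nearly all actives have a fitted effect of over 30% in size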
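RECQ1T1 50 nM; forked duplex (20 bp + 30-nt ss tails) 200 nM, ATP 2 mM final; pH 8.0, 2 mM MgCl2, 2.5 ug/ml poly(dI-dC); 15 min compound preincubation; discontinuous kinetic read over 2 h at RT.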
TDP1 inh: blocks human tyrosyl-DNA phosphodiesterase 1. Q9NUW8. recombinant TDP1, AlphaScreen DNA substrate cleavage. Potency, µM (highest dose often 130 µM), inactives show at the highest dose activity change, negative = inhibition, usual class: inhibitors. actives 0.28% (n = 350,000). AID 485290; further: nearly all actives have a fitted effect of over 40% in size
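Signal: AlphaScreen proximity between streptavidin donor and anti-FITC acceptor beads on intact substrate. Reaction: Tdp1 1 nM, substrate 15 nM final, 5 min RT after 15 min compound preincubation.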
APEX1 inh: inhibitors of human APE1 endonuclease | recombinant APE1, TAMRA/BHQ-2 abasic DNA cleavage fluorescence | actives 0.35% (n = 350,000) | Potency, µM (series often up to 65.8 µM), inactives show at the top dose activity change, negative = inhibition, hits mostly inhibitors | AID 2517;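 further: plate controls were vehicle for no effect and reference inhibitor for full effect; nearly all actives have a fitted effect of over 55% in size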
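APE1 at 0.75 nM final was preincubated with compound 15 min at room temperature, then 50 nM double-stranded THF abasic-site substrate (5'-TAMRA/3'-BHQ-2) was added. Fluorescence (ex 525/em 598 nm) was read kinetically; third-minus-first read gave activity.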
BLM inh: blocks DNA unwinding by human BLM helicase. recombinant BLM DNA unwinding, fluorescence dequenching. Potency, µM (highest dose often 56.1 µM), for the others: at the highest dose activity change, negative = inhibition, hits mostly inhibitors. actives 0.2% (n = 350,000);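 further: plate controls were vehicle for no effect and no enzyme for full effect; nearly all actives have a fitted effect of over 35% in size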
KAT2A inh: inhibitors of human GCN5L2 histone acetyltransferase | Q92830 | GCN5L2 HAT assay, ThioGlo1 CoA-SH fluorescence | Potency, µM (titrated, usually from 58.9 µM), for inactives: at the top dose activity change, negative = inhibition, usual class: inhibitors | actives 0.21% (n = 390,000)
Target sequence (Q92830 whole entry, looked up): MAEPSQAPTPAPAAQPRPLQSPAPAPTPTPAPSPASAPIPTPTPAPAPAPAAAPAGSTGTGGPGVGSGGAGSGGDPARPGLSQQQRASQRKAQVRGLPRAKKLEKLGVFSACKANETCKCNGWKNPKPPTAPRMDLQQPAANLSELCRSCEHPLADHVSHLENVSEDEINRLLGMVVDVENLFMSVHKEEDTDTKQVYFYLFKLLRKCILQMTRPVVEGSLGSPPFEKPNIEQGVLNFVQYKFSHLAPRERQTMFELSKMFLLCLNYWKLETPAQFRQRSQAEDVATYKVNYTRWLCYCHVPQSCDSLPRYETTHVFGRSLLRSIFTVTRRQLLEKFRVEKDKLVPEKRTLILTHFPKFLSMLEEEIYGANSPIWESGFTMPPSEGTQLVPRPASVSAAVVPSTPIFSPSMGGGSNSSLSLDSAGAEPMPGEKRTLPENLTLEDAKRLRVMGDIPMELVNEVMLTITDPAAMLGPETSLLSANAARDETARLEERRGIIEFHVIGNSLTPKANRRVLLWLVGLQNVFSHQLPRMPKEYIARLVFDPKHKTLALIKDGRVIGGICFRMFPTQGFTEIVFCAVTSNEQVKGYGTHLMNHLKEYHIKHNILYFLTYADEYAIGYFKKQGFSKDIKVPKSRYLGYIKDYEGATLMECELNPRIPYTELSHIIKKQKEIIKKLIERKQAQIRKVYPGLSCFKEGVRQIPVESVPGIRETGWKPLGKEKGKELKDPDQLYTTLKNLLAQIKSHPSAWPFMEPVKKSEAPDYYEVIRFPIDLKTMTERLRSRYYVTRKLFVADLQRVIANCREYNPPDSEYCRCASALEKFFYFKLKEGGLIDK
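GCN5L2 (20 nM) in 50mM HEPES pH 7.5, 0.1mM EDTA, 0.01% Tween-20 preincubated 15 min with compounds at room temperature. Reaction started with H3(1-25) 75uM, acetyl-CoA 70uM, ThioGlo1 50uM; CoA-thiol fluorescence (Ex340/Em540) read at 0 and 20 min.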
* hit, by the source's call; ! = a repeat was not active; [ ] = dose if it differs, or a comment. A selection: hits, their analogues and other compounds. The true share with any hit is near 0.87%. The call rests on the fitted dose curve; in most records, active means well fitted curve in the direction sought with a large enough effect; inconclusive means small, poorly fitted or top-dose-only effect, or another doubt; inactive means no such curve, though single readings can be large; an effect the other way counts as inactive or inconclusive. Unless noted, on the % scale 0 is the no-effect control and ±100 the full control effect; potency means the concentration at half of the fitted maximal effect.

CC(=O)NNc1ccccc1 was read as RECQ1 helicase -0.4%, TDP1 inh 9.9% and APEX1 inh -4.4%.
`C/C(O)=C1\C(=O)[C@@H]2[C@H]3c4c[nH]c5cccc(c45)C[C@H]3C(C)(C)N2C1=O` gave RECQ1 helicase 5.9%, TDP1 inh 17.1%, APEX1 inh 15.2% and KAT2A inh -3.7%.
Screening CC(C)n1c(O)c(C2c3cc(Cl)ccc3Oc3[nH]c(=O)n(C(C)C)c(=O)c32)c(=O)[nH]c1=O (stereo unspecified) returned RECQ1 helicase -3.4%, TDP1 inh 0.0%, APEX1 inh 0.0%, BLM inh 0.2% and KAT2A inh 28.2µM*.
Screening CC(C)c1ccc(N2C(=O)NC(=O)/C(=C\C=C\c3ccco3)C2=O)cc1 returned RECQ1 helicase 15.8µM*, TDP1 inh 2.5%, APEX1 inh inconclusive, BLM inh inconclusive and KAT2A inh inconclusive.
Screening O=C1C=Cc2ccccc2C1=O returned RECQ1 helicase 28.2µM*, TDP1 inh -11.0%, APEX1 inh inconclusive, BLM inh -0.6% and KAT2A inh 28.2µM*.
C[C@H](CCC(=O)O)[C@H]1CC[C@H]2[C@@H]3CC[C@@H]4C[C@H](O)CC[C@]4(C)[C@H]3CC[C@]12C was read as RECQ1 helicase -29.2%, TDP1 inh inconclusive, APEX1 inh inconclusive, BLM inh inconclusive and KAT2A inh 25.1µM*!.
For Clc1ccc(Cl)c(Cl)c1 the results were RECQ1 helicase -6.7%, TDP1 inh 2.0% and APEX1 inh -1.3%.
NC(=O)[C@H](Cc1ccccc1)NC(=O)[C@H](Cc1c[nH]c2ccccc12)NC(=O)[C@@H]1CCCN1C(=O)[C@@H](N)Cc1ccc(O)cc1 was read as TDP1 inh 1.2%.
`CCCSP(=S)(OCC)Oc1ccc(Cl)cc1Cl` (stereo unspecified) gave RECQ1 helicase -8.2%, TDP1 inh 13.4%, APEX1 inh -11.2%, BLM inh -2.1% and KAT2A inh -19.4%.
O=C(Nc1cc(C(F)(F)F)cc(C(F)(F)F)c1)c1cc(Cl)ccc1O was read as RECQ1 helicase -15.5%, TDP1 inh -0.3%, APEX1 inh -8.8%, BLM inh -21.6% and KAT2A inh inconclusive.
COc1ccc(N2CC(C(=O)NCc3ccco3)CC2=O)cc1 (stereo unspecified) was read as RECQ1 helicase inactive, TDP1 inh -3.7%, APEX1 inh inconclusive, BLM inh -3.3% and KAT2A inh -6.8%.
For O=C1/C(=C\c2ccccc2)C[C@@]2(O)[C@H]3Cc4ccc(O)c5c4[C@@]2(CCN3CC2CC2)[C@H]1O5 the results were RECQ1 helicase inactive, TDP1 inh 11.0%, APEX1 inh 0.9% and KAT2A inh 3.8%.
`O=c1cc(-c2ccc(O)cc2)oc2c([C@H]3O[C@@H](CO)[C@@H](O)[C@@H](O)[C@@H]3O)c(O)cc(O)c12` gave RECQ1 helicase -0.4%[25.9 µM], TDP1 inh -14.3%[56.1 µM], APEX1 inh inconclusive, BLM inh 1.3%[21.4 µM] and KAT2A inh 7.2%[21.4 µM].
Screening CC1=C(O)C(=O)C=C2C1=CC=C1[C@]2(C)CC[C@@]2(C)C3C[C@](C)(C(=O)O)CC[C@@]3(C)CC[C@@]12C (stereo partly specified) returned RECQ1 helicase -11.8%, TDP1 inh 12.0%, APEX1 inh -0.7%, BLM inh -18.4% and KAT2A inh 12.6µM*.
Cc1cn([C@H]2C[C@H](O)[C@@H](CO)O2)c(=O)[nH]c1=O was read as RECQ1 helicase -1.8%, TDP1 inh 3.1%, APEX1 inh inconclusive, BLM inh 0.1% and KAT2A inh -3.0%.
Screening CCOc1ccc2nc(N=Nc3c(O)[nH]c(=O)[nH]c3=O)sc2c1 returned RECQ1 helicase 12.7%, TDP1 inh 39.8µM*, APEX1 inh 0.6%, BLM inh 0.9% and KAT2A inh -1.3%.
For CCCCCCC(=O)OC1CC(C)(C)NC(C)(C)C1 the results were RECQ1 helicase -11.6%, TDP1 inh 3.6%, APEX1 inh -1.7%, BLM inh -0.9% and KAT2A inh -29.5%.
Screening CC1Cc2c(cnc3c2CN(C)CC3)CO1 (stereo unspecified) returned RECQ1 helicase -1.3%[11.5 µM], TDP1 inh 5.8%[21 µM], APEX1 inh 43.3%[12.4 µM] and BLM inh 3.1%[12.4 µM].
For Cc1cc(I)ccc1Nc1c(C(=O)NOCC2CC2)cc(F)c(F)c1F the results were RECQ1 helicase -3.6%, TDP1 inh 16.1%, APEX1 inh -5.6%, BLM inh -14.8% and KAT2A inh 13.5%.
Screening Cl.Cl.Cl.Cl.Cl.Cl.N.N.N.N.NNNNN.NNNNN.O.O.[Ru].[Ru].[Ru] returned RECQ1 helicase 12.6µM*, TDP1 inh 20.2%, APEX1 inh -3.2%, BLM inh 25.1µM* and KAT2A inh inconclusive.
`C=C/C(=C/C(=O)C[C@H](C)C[C@@H](C)CC[C@H](O)[C@H](C)C(=O)C[C@@H](O)[C@H](C)[C@@H](C)OC(=O)C[C@@H](O)C1=C(C)C(=O)OC1=O)CC` gave RECQ1 helicase inactive[11.5 µM], TDP1 inh -9.2%[21 µM], APEX1 inh -4.0%[12.4 µM], BLM inh -17.1%[12.4 µM] and KAT2A inh 3.16µM*.
`COc1ccc(CN2C(=O)NC(=O)/C(=C/c3ccc([N+](=O)[O-])s3)C2=O)cc1` gave RECQ1 helicase 31.6µM*, TDP1 inh 5.1%, APEX1 inh inconclusive, BLM inh -21.8% and KAT2A inh inconclusive.
Screening CCC(C)=O returned RECQ1 helicase -12.3%, TDP1 inh 16.6% and APEX1 inh 3.9%.
O=C1c2ccccc2C(=O)c2ccccc21 was read as RECQ1 helicase -9.1%, TDP1 inh 2.1%, APEX1 inh -3.7%, BLM inh 2.4% and KAT2A inh 3.2%.
For CC(=O)[O][Hg][c]1ccccc1 the results were RECQ1 helicase 9.0%, TDP1 inh 31.6µM*, APEX1 inh 26.4%, BLM inh 5.3% and KAT2A inh inconclusive.
CCN1/C(=C\C=C\C2=[N+](CC)c3ccccc3C2(C)C)C(C)(C)c2ccccc21 was read as RECQ1 helicase 28.2µM*, TDP1 inh 7.6%, APEX1 inh 31.6µM*, BLM inh 7.94µM* and KAT2A inh -5.9%.
`Cc1cc(=O)oc2cc3c(cc12)CCCN3` gave APEX1 inh -8.8%, BLM inh 1.1% and KAT2A inh 22.4µM*.
`C[C@@]12C(=O)OC(=O)[C@]1(C)[C@H]1CC[C@@H]2O1` gave RECQ1 helicase inactive, TDP1 inh 12.3%[21 µM], BLM inh 1.7%[21.4 µM] and KAT2A inh 38.7%[21.4 µM].
